From the supplement of paper PMC13380429
A number with no mark means an inactive call.

System: Vero E6 infected with SARS-CoV-2
Assay: inhibition of SARS-CoV-2 cytopathic effect; higher = more antiviral protection, active = above 15
Conditions: 8.33 nM; 48 h

| Structure (SMILES) | inhibition of SARS-CoV-2 cytopathic effect |
| --- | --- |
| O=C(O)CC/C=C\C[C@@H]1CO[C@H](c2ccccc2Cl)O[C@@H]1c1ccccc1O (racemic) | 1% |
| CCCC(=O)OCOC(=O)C1=C(C)NC(C)=C(C(=O)OC)C1c1cccc(Cl)c1Cl (centres undefined) [cleviprex] | 3.86% |
| Cc1cc(C)nc(NS(=O)(=O)c2ccc(N)cc2)n1 [sulfamethazine] | 0.49% |
| CCC(=O)O[C@@H](O[P@@](=O)(CCCCc1ccccc1)CC(=O)N1C[C@H](C2CCCCC2)C[C@H]1C(=O)O)C(C)C [fosinopril] | 0.8% |
| Oc1ccc(CC2NCCc3cc(O)c(O)cc32)cc1 (centres undefined) [higenamine] | 2.53% |
| O=C(O)Cn1nnc(-c2cc(N3CCC(Oc4cc(F)ccc4Br)CC3)no2)n1 | -0.71% |
| CC(C)C(=O)c1c(C(C)C)nn2ccccc12 [ibudilast] | 6.68% |
| N[C@H](C(=O)O)[C@H](O)c1ccc(O)c(O)c1 [droxidopa] | 3.16% |
| Cc1cc(=O)[nH]c(=S)[nH]1 [methylthiouracil] | 2.29% |
| CCCCN(CCCC)C(=O)CN1C[C@H](c2ccc3c(c2)OCO3)[C@@H](C(=O)O)[C@@H]1c1ccc(OC)cc1 [atrasentan] | 1.72% |
| Cc1csc(S(=O)(=O)N(CC(C)C)c2cc3c(cc2OCc2ccc(C(=O)O)cc2)CCC3)n1 | -1.9% |
| N=C(N)Nc1ccc(C(=O)Oc2ccc3cc(C(=N)N)ccc3c2)cc1 [nafamostat] | 4.06% |
| CC(C)SC(=N)N [S-isopropylisothiourea] | 0.91% |
| O=C(NCC(=O)N1CCCC1)Nc1ccc2cnccc2c1 | 0.25% |
| CCC(CC)O[C@@H]1C=C(C(=O)O)C[C@H](N)[C@H]1NC(C)=O [oseltamivir-carboxylate] | 0.87% |
| O=C(c1ccc(CN2CCOCC2)cc1)N1CCN(C2CC2)CC1 [bavisant] | 1.98% |
| Cc1ccc(NC(=O)c2cccc(N(C)C)c2)cc1NC(=O)c1ccc(O)cc1 | -1.26% |
| CC(=O)[C@H]1CC[C@H]2[C@@H]3CCC4=CC(=O)CC[C@]4(C)[C@H]3CC[C@]12C [progesterone] | 0.75% |
| N[C@@H](C(=O)O)c1ccc(C(=O)O)c(O)c1 (racemic) [4-carboxy-3-hydroxyphenylglycine-(RS)] | -0.33% |

Same assay, conditions: 100 nM; 48 h

| Structure (SMILES) | inhibition of SARS-CoV-2 cytopathic effect |
| --- | --- |
| CC(C)=CCC[C@](C)(O[C@@H]1O[C@H](CO)[C@@H](O)[C@H](O)[C@H]1O)[C@H]1CC[C@]2(C)[C@@H]1[C@H](O)C[C@@H]1[C@@]3(C)CC[C@H](O)C(C)(C)[C@@H]3CC[C@]12C [ginsenoside-C-K] | 3.64% |
| C=C(C)CN1CC[C@]23c4c5ccc(O)c4O[C@H]2c2[nH]c4ccccc4c2C[C@@]3(O)C1C5 | 0.33% |
| C[C@]1(COc2ccc(N3CCC(Oc4ccc(OC(F)(F)F)cc4)CC3)cc2)Cn2cc([N+](=O)[O-])nc2O1 [delamanid] | -1.12% |
| Nc1ncnc2c1c(-c1ccc(Oc3ccccc3)cc1)nn2C1CCCC1 | 0.15% |
| C1=C2CCCN[C@H]2[C@@H]2C[C@H]1[C@H]1CCCCN1C2 [aloperine] | -0.38% |
| COc1cc(NC(=O)c2ccc(-c3ccc(Cl)cc3)o2)cc(OC)c1 | 0.76% |
| C=C[C@H]1CN2CC[C@H]1C[C@@H]2[C@@H](O)c1ccnc2ccc(OC)cc12 [quinidine] | -8.19% |
| CC(=O)N[C@H](Cc1ccc2ccccc2c1)C(=O)N[C@H](Cc1ccc(Cl)cc1)C(=O)N[C@H](Cc1cccnc1)C(=O)N[C@@H](CO)C(=O)N[C@@H](Cc1ccc(O)cc1)C(=O)N[C@H](CCCNC(N)=O)C(=O)N[C@@H](CC(C)C)C(=O)N[C@@H](CCCNC(=N)N)C(=O)N1CCC[C@H]1C(=O)N[C@H](C)C(N)=O [cetrorelix] | 5.4% |
| CC(=O)Nc1cccc(-n2c(=O)n(C3CC3)c(=O)c3c(Nc4ccc(I)cc4F)n(C)c(=O)c(C)c32)c1 [trametinib] | -14.6% |
| Clc1ccc(-c2nc3sccn3c2/C=N/OCc2ccc(Cl)c(Cl)c2)cc1 | -1.16% |
| C[C@H]1CNCCCN1S(=O)(=O)c1cccc2cncc(F)c12 [ripasudil] | -1.45% |
| COc1ccc(-n2[nH]c3c4c(ncc3c2=O)CCCCC4)cc1 | -0.83% |
| N[C@@H]1CONC1=O [cycloserine-(D)] | -2.78% |
| C[C@@H](N)c1ccc(C(=O)Nc2ccnc3[nH]ccc23)cc1 | 0.35% |
| CCn1cc(C(=O)O)c(=O)c2cc(F)c(N3CCNC(C)C3)c(F)c21 (centres undefined) [lomefloxacin] | -1.13% |
| CC(C)CCC[C@@H](C)[C@H]1CC[C@H]2[C@@H]3CC=C4C[C@@H](O)CC[C@]4(C)[C@H]3CC[C@]12C [cholesterol] | 1.08% |
| O=C1c2ccccc2C(Cc2ccnc(F)c2)(Cc2ccnc(F)c2)c2ccccc21 | 5.3% |
| Nc1ccn([C@H]2CC[C@@H](CO)O2)c(=O)n1 [zalcitabine] | -4.07% |
| CCCn1c(=O)c2[nH]c(C3CCCC3)nc2n(CCC)c1=O | 1.58% |
| C[C@]12CC[C@H](O)C[C@H]1CC[C@@H]1[C@@H]2CC[C@]2(C)[C@@H](c3ccc(=O)oc3)C[C@H]3O[C@]132 [resibufogenin] | -5.86% |

| Structure (SMILES) | inhibition of SARS-CoV-2 cytopathic effect |
| --- | --- |
| c1ccc(Cn2c(N3CCNCC3)nc3ccccc32)cc1 [lerisetron] | -0.91% |
| O=C(O)CC/C=C\C[C@@H]1CO[C@H](c2ccccc2Cl)O[C@@H]1c1ccccc1O (racemic) | -2.37% |
| CCCC(=O)OCOC(=O)C1=C(C)NC(C)=C(C(=O)OC)C1c1cccc(Cl)c1Cl (centres undefined) [cleviprex] | 2.92% |
| Cc1cc(C)nc(NS(=O)(=O)c2ccc(N)cc2)n1 [sulfamethazine] | 0.37% |
| CCC(=O)O[C@@H](O[P@@](=O)(CCCCc1ccccc1)CC(=O)N1C[C@H](C2CCCCC2)C[C@H]1C(=O)O)C(C)C [fosinopril] | 2.37% |
| Oc1ccc(CC2NCCc3cc(O)c(O)cc32)cc1 (centres undefined) [higenamine] | 1.77% |
| O=C(O)Cn1nnc(-c2cc(N3CCC(Oc4cc(F)ccc4Br)CC3)no2)n1 | 1.39% |
| CC(C)C(=O)c1c(C(C)C)nn2ccccc12 [ibudilast] | 5.43% |
| N[C@H](C(=O)O)[C@H](O)c1ccc(O)c(O)c1 [droxidopa] | 5.47% |
| Cc1cc(=O)[nH]c(=S)[nH]1 [methylthiouracil] | -0.49% |
| CCCCN(CCCC)C(=O)CN1C[C@H](c2ccc3c(c2)OCO3)[C@@H](C(=O)O)[C@@H]1c1ccc(OC)cc1 [atrasentan] | 1.15% |
| Cc1csc(S(=O)(=O)N(CC(C)C)c2cc3c(cc2OCc2ccc(C(=O)O)cc2)CCC3)n1 | 3.16% |
| N=C(N)Nc1ccc(C(=O)Oc2ccc3cc(C(=N)N)ccc3c2)cc1 [nafamostat] | 4.33% |
| CC(C)SC(=N)N [S-isopropylisothiourea] | 3.8% |
| O=C(NCC(=O)N1CCCC1)Nc1ccc2cnccc2c1 | 0.13% |
| CCC(CC)O[C@@H]1C=C(C(=O)O)C[C@H](N)[C@H]1NC(C)=O [oseltamivir-carboxylate] | 0.49% |
| O=C(c1ccc(CN2CCOCC2)cc1)N1CCN(C2CC2)CC1 [bavisant] | -1.82% |
| Cc1ccc(NC(=O)c2cccc(N(C)C)c2)cc1NC(=O)c1ccc(O)cc1 | 6.65% |
| CC(=O)[C@H]1CC[C@H]2[C@@H]3CCC4=CC(=O)CC[C@]4(C)[C@H]3CC[C@]12C [progesterone] | 2.72% |
| N[C@@H](C(=O)O)c1ccc(C(=O)O)c(O)c1 (racemic) [4-carboxy-3-hydroxyphenylglycine-(RS)] | 0.94% |
